Among all 85,000 compounds or so, about 5,100 (6%) were called active.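 Rule for the calls: active = viability at or below 40%; inactive = viability above 40%.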 The full list was thinned out, with actives kept by preference.

One may read the viability as a read-out of living cells in per cent, often relative to untreated cells.

The assay can be described thus: H69AR cell viability reduction – human, 86K library, primary screen (AID 598).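 Note: multidrug resistant small cell line overexpressing MRP-1 efflux transporter; 100% = mean luminescence of untreated control wells.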 Particulars: H69AR lung tumor viability, ATP luminescence, 72 h; at 10 µM; active compounds read low.
Turning to `CC(C)(C)n1nnnc1C(c1ccc(Cl)cc1)N1CCSCC1` (stereo unspecified), the viability is 82.5% (inactive).
With `O=c1c2ccccc2nnn1CSc1nnnn1-c1ccccc1`, the viability was 83.4% (inactive).
In the case of `CC(=O)N1CCN(c2cccc(C)c2C)CC1`, the viability is 107% (inactive).
`c1ccc2c(c1)C(=NC1CCCCC1)NC2=NC1CCCCC1`: the viability is 15.9% (active).
Consider `CCOc1ccc(-n2c(N)c(C(=O)NCC3CCCO3)sc2=S)cc1` (stereo unspecified), for which the viability is 94.8% (inactive).
As for `Cc1cc(N2CCN(S(=O)(=O)c3ccc(C)c(C)c3)CC2)c2ccccc2n1`, the viability is 66.8% (inactive).
On to `CCn1nc(C)c(NC(=O)/C=C/c2ccc(OC)c(COc3ccc(Br)cc3)c2)c1C`, for which the viability was 28.8% (active).
For `CCC(c1nnnn1Cc1ccco1)N(CCc1ccccc1)Cc1cc2cccc(C)c2[nH]c1=O` (stereo unspecified), the viability was 67.3% (inactive).
For `CCOc1cc(-c2cc(-c3ccc(OC)cc3)nc(N)c2C#N)ccc1O` the value was 51% (inactive); for `Cc1nnc(SCC(=O)NCc2cccs2)[nH]c1=O`, 91.8% (inactive).
As to `Cc1cc(C)cc(N(CC(=O)N2CC=C(c3ccccc3)CC2)S(=O)(=O)c2c(C)noc2C)c1`, the viability is 22.6% (active).
For the compound `O=C(Nc1c(-c2ccccc2)nc2c(Br)cc(Br)cn12)c1ccco1`, the viability was 29.5% (active).
For the compound `Fc1ccc2nc(Nc3nc4c(s3)CCCC4)sc2c1`, the viability was 36.1% (active).
As for `Cc1c(CCO)c(=O)n(-c2ccccc2)n1S(=O)(=O)c1ccc(F)cc1`, the viability is 75.6% (inactive).
For `OC(CN1C2=NCCCN2c2ccccc21)c1ccc(Br)cc1` (stereo unspecified), the viability was 86.5% (inactive).
Take `N#CC1=C(SCc2ccc(C#N)cc2)N=C(N)C(c2nc(-c3ccccc3)cs2)C12CCCCC2` (stereo unspecified): the viability is 56.8% (inactive).
For the compound `Cn1c(SCC(=O)N2CCCc3ccccc32)nc2ccccc2c1=O`, the viability is 62.9% (inactive).
In the case of `FC(F)(F)c1nnc2ccc(N3CCN(c4ccccc4)CC3)nn12`, the viability is 92.5% (inactive).
With `CC1=C/C(=N\OS(=O)(=O)c2ccccc2)C=CC1=O`, the viability is 0.69% (active).
Consider `CCN(c1ccccc1)S(=O)(=O)c1ccc(N)cc1`, for which the viability is 89.9% (inactive).
Regarding `Cc1nc2ccccc2c2oc(C(=O)NCC3CCCO3)cc12` (stereo unspecified), the viability is 82.4% (inactive).
`Cc1ccc(N(Cc2ccc(C(=O)Nc3ccccc3C(=O)NCc3ccco3)cc2)S(C)(=O)=O)cc1C`: the viability was 79.5% (inactive).
Regarding `COC(=O)COc1ccc2oc(=O)cc(C)c2c1`, the viability was 91.9% (inactive).
On to `COc1ccc(C(=O)Nc2ccc(S(=O)(=O)NC(C)C)cc2)cc1`, for which the viability was 97.9% (inactive).
For `Cc1cccc(C2c3c(n(C)c(=O)n(C)c3=O)N=C3c4ccccc4C(=O)C32)c1` (stereo unspecified) the value was 4.39% (active); for `Fc1ccc(N2CCN(Cc3cnc(Oc4ccc(Br)cc4)s3)CC2)cc1`, 90.4% (inactive); for `O=C(O)[C@@H]1CCCN1c1ncnc2sc3c(c12)CCC3`, 86.5% (inactive).
As to `CCOC(=O)C(=O)Nc1nc(-c2ccccc2)c(CC)s1`, the viability is 103% (inactive).
For the compound `Cc1cc(NC(=O)CSc2nc(C(C)C)nc3sc4c(c23)CCC(C)C4)no1` (stereo unspecified), the viability was 6.01% (active).
For `CC1CC(C)CN(CC(=O)N2c3ccccc3CCc3ccccc32)C1` (stereo unspecified) the value was 82.7% (inactive).
For `Cc1ccc(S(=O)(=O)C2(S(=O)(=O)c3ccc(C)cc3)CCCC2)cc1`, the viability is 18.3% (active).
In the case of `CCn1cc(C(=O)NCC2CCCO2)c(=O)c2cc(S(=O)(=O)N3CCCCC3)ccc21` (stereo unspecified), the viability is 87.7% (inactive).
For `NC(=O)c1ncc(C(F)(F)F)cc1Oc1ccc(F)cc1` the value was 102% (inactive); for `Cc1noc(NS(=O)(=O)c2ccc(N/C=C/C(=O)c3ccccc3)cc2)c1C`, 76.1% (inactive); for `Cc1cc(C)c2[nH]c(=O)c(C(c3nnnn3Cc3ccc4c(c3)OCO4)N3CCCC3)cc2c1` (stereo unspecified), 68.1% (inactive).
`CCN1CCN(C(c2cccnc2)c2cc(Cl)c3cccnc3c2O)CC1` (stereo unspecified): the viability was 102% (inactive).
Consider `CCOc1ccc(C(O)Cn2c(=N)n(CCN3CCCCC3)c3ccccc32)cc1` (stereo unspecified), for which the viability was 44.7% (inactive).
Regarding `COc1cc(C)c(C(C)C)cc1S(=O)(=O)n1ccnc1`, the viability is 101% (inactive).
Regarding `CNC(=O)c1nnc(Cc2ccc(Cl)cc2)o1`, the viability is 97.8% (inactive).
Take `Cc1nc(NCCN)c(C#N)c2c1COC(C)(C)C2`: the viability was 85% (inactive).
`Cn1nc(-c2ccccc2)c(CSc2cccc(Cl)c2)c1Cl`: the viability was 22% (active).
For `C1=C(CCNc2ncnc3c2cnn3-c2ccccc2)CCCC1`, the viability is 77% (inactive).
On to `CC(C)c1cc(C(=O)O)n[nH]1`, for which the viability is 102% (inactive).
In the case of `Cc1[nH]n(-c2ccc(Cl)cc2)c(=O)c1/C=N/n1c(C)nc2ccccc2c1=O`, the viability was 50.4% (inactive).
`CC(C)(C)NC(=O)Cn1c(SCC(=O)Nc2nccs2)nc2ccccc21`: the viability was 92.5% (inactive).
Take `CCN(CC)S(=O)(=O)c1cccc(C(=O)Nc2ccccc2)c1`: the viability is 38.5% (active).
For `O=C(NCc1ccc(Cl)c(Cl)c1)c1cccnc1`, the viability is 94.2% (inactive).
Take `CCCCCOC(=O)c1ccc(N2C(=O)C3C4C=CC(C4)C3C2=O)cc1` (stereo unspecified): the viability was 95.1% (inactive).
With `CCC1(C)Cc2c(sc3nc4n(c(=O)c23)CCCS4)CO1` (stereo unspecified) the figure was 93.3% (inactive); with `Cc1cccc(C)c1OC(=O)CSc1nnc(-c2ccccc2)o1`, 98.4% (inactive).
With `CCOC(=O)C1CCN(C(=O)COc2cc(C)c(Br)c(C)c2)CC1` the figure was 35.3% (active); with `CC(C)CCNC(=O)Cn1c(=O)oc2cc(S(=O)(=O)N3CC(C)CC(C)C3)ccc21` (stereo unspecified), 40.8% (inactive); with `CCOc1ccccc1N=C1NC(=O)CS1`, 85.9% (inactive).
Regarding `CC(C)n1c(-c2cccs2)nc2ccccc21`, the viability was 89.8% (inactive).
With `COc1c(F)c(F)c(C(=O)O)c(Nc2ccccc2C)c1F`, the viability was 98.5% (inactive).
On to `Cc1ccnc(N2CCC(C(=O)NC3CCCCCC3)CC2)n1`, for which the viability is 77.9% (inactive).
With `OC(COc1ccccc1)Cn1cc(Br)cn1` (stereo unspecified), the viability is 109% (inactive).
For the compound `COc1ccc(-c2n[nH]c(C)c2-c2ccc(OC)c(OC)c2)c(O)c1`, the viability is 14.9% (active).
As for `Nc1ccc(-c2nnc(-c3ccc(-c4ccccc4)cc3)o2)cc1`, the viability is 55% (inactive).
With `Cc1cccc(N2CCN(C(=O)C3CCN(S(=O)(=O)c4cnc[nH]4)CC3)CC2)c1C`, the viability was 93.6% (inactive).
As for `CCOc1ccc(N(CC(=O)OC)S(=O)(=O)c2c(C)noc2C)cc1`, the viability is 96.6% (inactive).
For the compound `CC(C)(C)C1CCc2c(sc3nc(SCC(N)=O)nc(N)c23)C1` (stereo unspecified), the viability was 2.44% (active).
`c1ccc(-c2noc(-c3cccs3)n2)nc1`: the viability is 70.6% (inactive).
With `O=C(Nc1ccc(-c2nnc(-c3ccccc3)o2)cc1)C1CCCO1` (stereo unspecified) the figure was 86% (inactive).
Turning to `O=C(C(c1ccccc1)c1ccccc1)N1CCN(CC(O)COc2ccccc2)CC1` (stereo unspecified), the viability is 27.1% (active).
Consider `Cc1cnc(NC(=O)CSc2nnc(C)s2)s1`, for which the viability is 81.4% (inactive).
As for `Cc1cccc2c1N(CC(=O)OC(C)C)C(=O)C2=O`, the viability is 71.7% (inactive).
For `CCOc1ccccc1Oc1cn[nH]c1-c1ccc(OC)cc1O`, the viability is 16.2% (active).
As to `CN1CCN(c2nc3c(c(=O)[nH]c(=O)n3C)n2Cc2cccc3ccccc23)CC1`, the viability was 71.9% (inactive).
Regarding `COc1ccccc1NC(=O)C1CCCN(c2cc(C)nc3ncnn23)C1` (stereo unspecified), the viability was 85.4% (inactive).
In the case of `Cc1cc2nnc(SCC(=O)N3CCN(c4ccccc4)CC3)n2c(N)n1`, the viability is 64.4% (inactive).
In the case of `C/C(=N\NC(=O)c1nc(C)cc(C)n1)c1ccccc1`, the viability was 99.7% (inactive).
As to `COc1ccccc1NC(=O)CSc1nnc(C)n1CC1CCCO1` (stereo unspecified), the viability is 113% (inactive).
For `C=C(C)COc1ccc(-c2n[nH]c(C)c2-c2ccccc2OC)c(O)c1` the value was 39.9% (active); for `Cc1cc(NC(=O)CCC(=O)N(CC(=O)NCC2CCCO2)c2ccccc2C)no1` (stereo unspecified), 100% (inactive).
For the compound `CC(C)(C)N1CC(c2nc3ccccc3n2Cc2ccc(F)cc2)CC1=O` (stereo unspecified), the viability is 79.4% (inactive).
For `COc1ccc(-n2c(C)csc2=S)cc1`, the viability is 86.6% (inactive).
In the case of `O=C(NC(C(=O)NCCN1CCOCC1)C12CC3CC(CC(C3)C1)C2)C1CCCCC1` (stereo unspecified), the viability was 90.9% (inactive).
For `N#CC1=C(N)Oc2c(sc3ccccc23)C1c1ccco1` (stereo unspecified) the value was 14.4% (active); for `O=C(COc1ccc2ccccc2c1)N1CCN(C(=O)c2cccs2)CC1`, 74% (inactive).
For `CCCC(=O)N1c2ccccc2NC2=C(C(=O)CCC2)C1c1ccc(F)cc1` (stereo unspecified), the viability was 92.9% (inactive).
As to `O=C(Nc1cccc(NC(=O)c2ccco2)c1)c1cnccn1`, the viability was 87.2% (inactive).
As to `Cc1cc(SCC(=O)c2ccccc2)nc(SCC(=O)c2ccccc2)n1`, the viability is 72.1% (inactive).
Regarding `O=C(NC1CCCCC1)n1c(=O)oc2cc(S(=O)(=O)N3CCCCC3)ccc21`, the viability is 60.7% (inactive).
With `CCC1(C)Cc2c(sc3nc(SC)nc(N)c23)CO1` (stereo unspecified), the viability was 62.6% (inactive).
Consider `CCC(=O)Nc1ccc(C(=O)Nc2cccc(OC)c2)cc1`, for which the viability was 64.6% (inactive).
With `COc1ccc(Nc2ncc(C(=O)N3CCN(c4ccccc4OC)CC3)c3ccccc23)cc1` the figure was 80.8% (inactive); with `CCn1c(SCC(=O)Nc2ccc(S(=O)(=O)Nc3onc(C)c3C)cc2)nnc1-c1ccccc1`, 98.3% (inactive).
For the compound `CCOC(=O)N1CCN(C(=O)c2ccc(S(=O)(=O)c3ccc(C)cc3)c(NC(C)=O)c2)CC1`, the viability was 85.8% (inactive).
Turning to `CS(=O)(=O)Nc1ccc(C(=O)N2CCCC2)cc1`, the viability was 89.1% (inactive).
`Cc1cccc(CCNS(=O)(=O)c2ccc(S(=O)(=O)NC3CCCC3)cc2)c1`: the viability is 78% (inactive).
